Experimental data from PubChem BioAssay (NCI).
“And” between values parts separate entries of the source, which are not always exact repeats. Equal entries are not always repeated. About 79,000 compounds went through this panel and 15% of them were active in at least one assay; those are over-represented in the sample as a whole. A number with no mark means an inactive call. The source made the active and inactive calls. No stated cut-off is given here; in the data, active means growth inhibition above about 70%; inactive means the rest.

Assays:
[1] = NCI Yeast Anticancer Drug Screen. Data for the rad50 strain (AID 155);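 further: 0% = growth of vehicle-only cultures of the same strain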; settings: S. cerevisiae rad50 strain growth inhibition; at 50.0 µM; active compounds read high
How it was run: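 Readout: growth inhibition relative to vehicle-treated cultures. Compound exposure was carried out in a genetically defined yeast strain deficient in DNA damage repair.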

[2] = NCI Yeast Anticancer Drug Screen. Data for the mec2-1 strain (AID 157); settings: S. cerevisiae mec2-1 strain, at 50.0 µM, active compounds read high
How it was run: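 Growth inhibition is read against vehicle-treated controls after compound exposure of the mec2-1 yeast strain, which is defective in DNA damage repair or cell cycle control.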

[3] = NCI Yeast Anticancer Drug Screen. Data for the sgs1 mgt1 strain (AID 161);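 further: 0% = growth of cultures given vehicle only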; settings: S. cerevisiae sgs1 mgt1 strain, at 50.0 µM, active compounds read high
How it was run: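 Growth of a repair-deficient yeast mutant was monitored after compound treatment and expressed as inhibition relative to vehicle-treated cultures.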

[4] = NCI Yeast Anticancer Drug Screen. Data for the cln2 rad14 strain (AID 165);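 further: 0% = growth equal to vehicle treated cultures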; settings: S. cerevisiae cln2 rad14 strain, at 50.0 µM, active compounds read high
How it was run: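 Growth inhibition, relative to vehicle-treated controls, is the read-out. The test organism is a yeast strain with defined genetic alterations, cln2 rad14.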

[5] = NCI Yeast Anticancer Drug Screen. Data for the bub3 strain (AID 167); settings: S. cerevisiae bub3 mutant strain, at 50.0 µM, active compounds read high
How it was run: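 Readout: yeast growth inhibition, expressed relative to vehicle-only wells. The test organism is a mutant strain from a panel with lesions in DNA repair or checkpoint genes.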

[6] = NCI Yeast Anticancer Drug Screen. Data for the mlh1 rad18 strain (AID 175); settings: S. cerevisiae mlh1 rad18 strain growth inhibition; at 50.0 µM; active compounds read high
How it was run: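 Cells of a genetically altered yeast strain, deficient in DNA damage repair, were treated with compound. Their growth was then compared with that of vehicle-treated cultures to give inhibition.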

## [N-]=[N+]=Nc1cc(=O)oc2ccccc12
[1]
  growth inhibition: 25.6%
[2]
  growth inhibition: 10.2%
[3]
  growth inhibition: -8.25%
[4]
  growth inhibition: 13.6%
[5]
  growth inhibition: 0.9%
[6]
  growth inhibition: 1.1%

## COC(=O)C(C)N(CCCl)P(=O)(N1CC1)N1CC1 (configuration not stated)
[1]
  growth inhibition: 5.4%
[2]
  growth inhibition: 8.2%
[3]
  growth inhibition: 11.4%
[4]
  growth inhibition: 9.1%
[5]
  growth inhibition: 4.35%
[6]
  growth inhibition: 1.85%

## O=C(N/N=C/c1cc(Br)cc(Br)c1[O-])c1ccccc1O.O=C(N/N=C/c1cc(Br)cc(Br)c1[O-])c1ccccc1O.[Cl-].[Fe+3]
[1]
  growth inhibition: -3.25%
[2]
  growth inhibition: 0.15%
[3]
  growth inhibition: -4.95%
[4]
  growth inhibition: -30.1%
[5]
  growth inhibition: 12.1%
[6]
  growth inhibition: 13.3%

## CC1(C)N=C(N)N=C(N)N1c1ccc(CCCCc2ccccc2S(=O)(=O)F)c(Cl)c1
[1]
  growth inhibition: 99.5% (active)
[2]
  growth inhibition: 99.7% (active)
[3]
  growth inhibition: 99.7% (active)
[4]
  growth inhibition: 99.4% (active)
[5]
  growth inhibition: 99.5% (active)
[6]
  growth inhibition: 99.7% (active)

## CC(=O)Nc1nccs1.CC(=O)Nc1nccs1.[Cl][Pt][Cl]
[1]
  growth inhibition: 9%
[2]
  growth inhibition: 5.25%
[3]
  growth inhibition: 8.8%
[4]
  growth inhibition: -1.55%
[5]
  growth inhibition: -1.45%
[6]
  growth inhibition: 5.1%

## Cc1cccc(C)c1CCl
[1]
  growth inhibition: -1.45% and 23.5%
[2]
  growth inhibition: -9.75% and -12.8%
[3]
  growth inhibition: -8.15% and -4.3%
[4]
  growth inhibition: 12.9% and -38.5%
[5]
  growth inhibition: 9.65% and -1.35%
[6]
  growth inhibition: 6.95% and 20.7%

## COc1ccc2[nH]cc(CN(C)C)c2c1
[1]
  growth inhibition: 21.4%
[2]
  growth inhibition: -7.6%
[3]
  growth inhibition: -10.2%
[4]
  growth inhibition: 5.3%
[5]
  growth inhibition: -6.35%
[6]
  growth inhibition: 18.6%

## COc1ccccc1CC(C)NC(C)Cc1ccccc1OC (configuration not stated)
[1]
  growth inhibition: 2.25%
[2]
  growth inhibition: -3.4%
[3]
  growth inhibition: 8.05%
[4]
  growth inhibition: -1.8%
[5]
  growth inhibition: -1.4%
[6]
  growth inhibition: 7.6%

## CCN(CC)CCn1ncc2c(N)ncnc21
[1]
  growth inhibition: -0.25%
[2]
  growth inhibition: -9%
[3]
  growth inhibition: -26.4%
[4]
  growth inhibition: -19.6%
[5]
  growth inhibition: -22.8%
[6]
  growth inhibition: -1.15%

## NC1CC2CCCCC2CC1c1ccccc1 (configuration not stated)
[1]
  growth inhibition: 14.8%
[2]
  growth inhibition: 19.4%
[3]
  growth inhibition: 18.5%
[4]
  growth inhibition: 11.9%
[5]
  growth inhibition: -5.85%
[6]
  growth inhibition: 18.1%

## CCOP(=O)(OCC)Oc1cc(C)c(SC)c(C)c1
[1]
  growth inhibition: -6.45%
[2]
  growth inhibition: -24.4%
[3]
  growth inhibition: -0.6%
[4]
  growth inhibition: 9.25%
[5]
  growth inhibition: 19%
[6]
  growth inhibition: -16.8%

## CN(C)C(=S)Oc1ccc(S(=O)(=O)F)cc1
[1]
  growth inhibition: 34.2%
[2]
  growth inhibition: 17.2%
[3]
  growth inhibition: 14.6%
[4]
  growth inhibition: 22.6%
[5]
  growth inhibition: 8.65%
[6]
  growth inhibition: 20.9%

## [CH3][Sn]([CH3])([n]1cnc2ccccc21)[n]1cnc2ccccc21
[1]
  growth inhibition: 0.85%
[2]
  growth inhibition: 9.9%
[3]
  growth inhibition: 12.2%
[4]
  growth inhibition: -4.85%
[5]
  growth inhibition: 0.1%
[6]
  growth inhibition: -3.45%

## Cc1ccc2[nH]c(=S)n(-c3ccc(Cl)cc3)c(=O)c2c1
[1]
  growth inhibition: 9.3%
[2]
  growth inhibition: 25.5%
[3]
  growth inhibition: 29.9%
[4]
  growth inhibition: 18.8%
[5]
  growth inhibition: 24%
[6]
  growth inhibition: -2.05%

## CCN(CCCl)c1cc(C(=O)NCCCN(C)CCCNC(=O)c2cc(N(CC)CCCl)c([N+](=O)[O-])cc2[N+](=O)[O-])c([N+](=O)[O-])cc1[N+](=O)[O-]
[1]
  growth inhibition: -4.75%
[2]
  growth inhibition: -2.9%
[3]
  growth inhibition: -17%
[4]
  growth inhibition: -4.05%
[5]
  growth inhibition: -2.2%
[6]
  growth inhibition: -9%

## O=P(O)(O)CCCCP(=O)(O)O.[Zn+2]
[1]
  growth inhibition: -3.05%
[2]
  growth inhibition: -2.45%
[3]
  growth inhibition: 1.6%
[4]
  growth inhibition: -5.1%
[5]
  growth inhibition: 3.75%
[6]
  growth inhibition: 7.05%

## NC1CCCCC1.[O]=[Ge].[O]=[Ge].[O]=[Ge][OH].[O]=[Ge][OH]
[1]
  growth inhibition: -26.9%
[2]
  growth inhibition: -10.9%
[3]
  growth inhibition: -10.8%
[4]
  growth inhibition: 13.1%
[5]
  growth inhibition: 12.9%
[6]
  growth inhibition: 4.95%

## O=C(CCl)NC1CCCCC1
[1]
  growth inhibition: 9.7%
[2]
  growth inhibition: -8.45%
[3]
  growth inhibition: 7.15%
[4]
  growth inhibition: -4.25%
[5]
  growth inhibition: 10.9%
[6]
  growth inhibition: -6.45%

## CN(C)CCC(=O)c1ccccc1
[1]
  growth inhibition: 3.05% and -40.5%
[2]
  growth inhibition: 0.7% and 11.3%
[3]
  growth inhibition: 5.85% and -7.35%
[4]
  growth inhibition: -0.6% and -27.6%
[5]
  growth inhibition: 4.35% and -1.8%
[6]
  growth inhibition: 4.4% and 10.6%

## C1CC2CCC(N3CCCC3)C(C1)C21OCCO1 (configuration not stated)
[1]
  growth inhibition: 11.3%
[2]
  growth inhibition: 9.75%
[3]
  growth inhibition: 5.05%
[4]
  growth inhibition: -3.2%
[5]
  growth inhibition: 6.45%
[6]
  growth inhibition: -8.9%

## NC(CCCCCP(=O)(O)O)C(=O)O (configuration not stated)
[1]
  growth inhibition: -38.8%
[2]
  growth inhibition: -29.8%
[3]
  growth inhibition: -63.3%
[4]
  growth inhibition: -12.3%
[5]
  growth inhibition: -17.4%
[6]
  growth inhibition: -37.5%

## O=C(O)C(=O)C(Cl)Br (configuration not stated)
[1]
  growth inhibition: 4.95%
[2]
  growth inhibition: -8.75%
[3]
  growth inhibition: -2.5%
[4]
  growth inhibition: -18%
[5]
  growth inhibition: 2.35%
[6]
  growth inhibition: 0.65%

## COc1cccc(C2CC23C(=O)NC(=O)NC3=O)c1 (configuration not stated)
[1]
  growth inhibition: -18%
[2]
  growth inhibition: -14.2%
[3]
  growth inhibition: -2.1%
[4]
  growth inhibition: 6.6%
[5]
  growth inhibition: -19.2%
[6]
  growth inhibition: -21.2%

## O=NN1CCNCC1
[1]
  growth inhibition: -20.1% and -11.3%
[2]
  growth inhibition: -16.1% and -24.3%
[3]
  growth inhibition: -16.7% and -13.2%
[4]
  growth inhibition: -24.5% and -9.25%
[5]
  growth inhibition: -5.9% and -6.1%
[6]
  growth inhibition: 8.2% and -2.55%

## Cc1cnc2ncn(Cc3c[nH]c(=O)[nH]c3=O)c(=O)c2c1
[1]
  growth inhibition: -0.45%
[2]
  growth inhibition: 5.55%
[3]
  growth inhibition: -8%
[4]
  growth inhibition: 14.2%
[5]
  growth inhibition: -18.4%
[6]
  growth inhibition: -11.5%

## CCOC(=O)C1OC(C2(C)OC3(OC4(C=CC3O)OC(C(C)C(=O)C(C)C(O)C(C)CC(C)c3c(Cl)cc(C)c(O)c3C(=O)O)C(C)CC4C)C(C)C2OC)CC1O (configuration not stated)
[1]
  growth inhibition: -12.7%
[2]
  growth inhibition: -27%
[3]
  growth inhibition: -6.95%
[4]
  growth inhibition: 22.9%
[5]
  growth inhibition: 5.9%
[6]
  growth inhibition: 5.75%

## CC(O)C[N+](=O)[O-] (configuration not stated)
[1]
  growth inhibition: 5.35%
[2]
  growth inhibition: 8.65%
[3]
  growth inhibition: -4.6%
[4]
  growth inhibition: -23%
[5]
  growth inhibition: 8.5%
[6]
  growth inhibition: 4.8%

## CCOP(=O)(N=S=O)OCC
[1]
  growth inhibition: 5.75%
[2]
  growth inhibition: -13.5%
[3]
  growth inhibition: -4.05%
[4]
  growth inhibition: -28.2%
[5]
  growth inhibition: 7.95%
[6]
  growth inhibition: -2.2%

## C[N+](C)(C)CCP(=O)([O-])O
[1]
  growth inhibition: -3.3%
[2]
  growth inhibition: 0%
[3]
  growth inhibition: 1.55%
[4]
  growth inhibition: -13.1%
[5]
  growth inhibition: -3.1%
[6]
  growth inhibition: 5.45%

## O=C(c1ccc([N+](=O)[O-])cc1)C1NC1c1ccccc1 (configuration not stated)
[1]
  growth inhibition: -24.2%
[2]
  growth inhibition: -16.6%
[3]
  growth inhibition: 24%
[4]
  growth inhibition: -2.65%
[5]
  growth inhibition: 22.3%
[6]
  growth inhibition: -15.7%

## N#Cc1ccncc1
[1]
  growth inhibition: 22.3%
[2]
  growth inhibition: -24.1%
[3]
  growth inhibition: 23.9%
[4]
  growth inhibition: -3.75%
[5]
  growth inhibition: 7.35%
[6]
  growth inhibition: 16%

## C/C=C/CC1(c2ccccc2)C(=O)NC(=S)NC1=O
[1]
  growth inhibition: 10.2%
[2]
  growth inhibition: -15%
[3]
  growth inhibition: 6.3%
[4]
  growth inhibition: -42.3%
[5]
  growth inhibition: -6%
[6]
  growth inhibition: 5.9%

## CCC[CH2][Sn]([CH2]CCC)([CH2]CCC)[CH2]CC[N+](C)(CCO)CCO.CS(=O)(=O)[O-]
[1]
  growth inhibition: 99.4% (active)
[2]
  growth inhibition: 99.2% (active)
[3]
  growth inhibition: 99.7% (active)
[4]
  growth inhibition: 99.3% (active)
[5]
  growth inhibition: 99.5% (active)
[6]
  growth inhibition: 99.2% (active)

## O=C(O)C(CSC(c1ccccc1)c1ccccc1)N1C(=O)c2ccccc2C1=O (configuration not stated)
[1]
  growth inhibition: 47.9%
[2]
  growth inhibition: 36.4%
[3]
  growth inhibition: 46.4%
[4]
  growth inhibition: 43.3%
[5]
  growth inhibition: 29.1%
[6]
  growth inhibition: 44.7%

## [Cl][Pt][Cl].[NH-]NC(=O)c1ccncc1
[1]
  growth inhibition: 8.65%
[2]
  growth inhibition: 5.8%
[3]
  growth inhibition: -3.55%
[4]
  growth inhibition: -17.1%
[5]
  growth inhibition: 2.35%
[6]
  growth inhibition: -2%

## [CH3][Sn]([CH3])([Cl])[S]CCN
[1]
  growth inhibition: 29.6%
[2]
  growth inhibition: 32.5%
[3]
  growth inhibition: -5.55%
[4]
  growth inhibition: 1.25%
[5]
  growth inhibition: -15.4%
[6]
  growth inhibition: 18.6%

## CC(=O)OC1(C(C)=O)CC2(c3ccccc3)OC1(c1ccccc1)c1ccccc12 (configuration not stated)
[1]
  growth inhibition: -0.55%
[2]
  growth inhibition: 12.1%
[3]
  growth inhibition: 9%
[4]
  growth inhibition: 10.2%
[5]
  growth inhibition: -3.9%
[6]
  growth inhibition: 7.25%
